# Measured values published in the supplement of paper PMC12819154, “High-throughput peptide-centric local stability assay extends protein–ligand identification to membrane proteins, tissues and bacteria” (Nature Structural & Molecular Biology, 2025).
# Assays:
# [1] = target: T1, UniProt P0AEX5; test: log2 fold change of tryptic peptide abundance, ligand vs vehicle (limited proteolysis) (log2 ratio); higher = more trypsin-susceptible (destabilized); settings: peptide sequence: EAVMDSVVR; peptide start residue: 177; ligand concentration: 5 mM; sample: E. coli desalted lysate; replicate design: treated before aliquoting
# T1 sequence (whole entry): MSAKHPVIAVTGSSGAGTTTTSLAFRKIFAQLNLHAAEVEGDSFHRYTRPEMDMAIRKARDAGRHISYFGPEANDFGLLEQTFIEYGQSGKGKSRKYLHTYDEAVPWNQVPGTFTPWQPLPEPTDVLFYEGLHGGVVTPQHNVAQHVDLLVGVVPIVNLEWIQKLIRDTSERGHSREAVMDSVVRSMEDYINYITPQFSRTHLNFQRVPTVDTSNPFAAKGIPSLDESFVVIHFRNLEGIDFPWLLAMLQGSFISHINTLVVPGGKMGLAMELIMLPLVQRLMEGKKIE
# Experimental: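 HT-PELSA: desalted E. coli K-12 BW25113 lysate (with 12 mM MgCl2) incubated with 5 mM ATP (pH 7) or water for 30 min at 25 C, then a 4 min trypsin pulse at 22 C. Peptides were quantified by DIA-MS (4 replicates). Value is the peptide log2 fold change (treated/control); negative = stabilized. Scale: negative = ligand-stabilized region.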
# [2] = target: UniProt O54950; test: log2 fold change of pooled soluble protein (PISA), ligand vs vehicle (log2 ratio); higher = more thermally stabilized; settings: ligand concentration: 20 uM; assay format: PISA pool 52.9/55.5/58.6 C
# [3] = target: UniProt P31938; test: as above; settings: ligand concentration: 20 uM; assay format: PISA pool 52.9/55.5/58.6 C
# [4] = target: UniProt P41241; test: as above; settings: ligand concentration: 20 uM; assay format: PISA pool 52.9/55.5/58.6 C
# [5] = target: UniProt Q3UHJ0; test: as above; settings: ligand concentration: 20 uM; assay format: PISA pool 52.9/55.5/58.6 C
# [6] = target: T2, UniProt Q5F2E8; test: as above; settings: ligand concentration: 20 uM; assay format: PISA pool 52.9/55.5/58.6 C
# T2 sequence (whole entry): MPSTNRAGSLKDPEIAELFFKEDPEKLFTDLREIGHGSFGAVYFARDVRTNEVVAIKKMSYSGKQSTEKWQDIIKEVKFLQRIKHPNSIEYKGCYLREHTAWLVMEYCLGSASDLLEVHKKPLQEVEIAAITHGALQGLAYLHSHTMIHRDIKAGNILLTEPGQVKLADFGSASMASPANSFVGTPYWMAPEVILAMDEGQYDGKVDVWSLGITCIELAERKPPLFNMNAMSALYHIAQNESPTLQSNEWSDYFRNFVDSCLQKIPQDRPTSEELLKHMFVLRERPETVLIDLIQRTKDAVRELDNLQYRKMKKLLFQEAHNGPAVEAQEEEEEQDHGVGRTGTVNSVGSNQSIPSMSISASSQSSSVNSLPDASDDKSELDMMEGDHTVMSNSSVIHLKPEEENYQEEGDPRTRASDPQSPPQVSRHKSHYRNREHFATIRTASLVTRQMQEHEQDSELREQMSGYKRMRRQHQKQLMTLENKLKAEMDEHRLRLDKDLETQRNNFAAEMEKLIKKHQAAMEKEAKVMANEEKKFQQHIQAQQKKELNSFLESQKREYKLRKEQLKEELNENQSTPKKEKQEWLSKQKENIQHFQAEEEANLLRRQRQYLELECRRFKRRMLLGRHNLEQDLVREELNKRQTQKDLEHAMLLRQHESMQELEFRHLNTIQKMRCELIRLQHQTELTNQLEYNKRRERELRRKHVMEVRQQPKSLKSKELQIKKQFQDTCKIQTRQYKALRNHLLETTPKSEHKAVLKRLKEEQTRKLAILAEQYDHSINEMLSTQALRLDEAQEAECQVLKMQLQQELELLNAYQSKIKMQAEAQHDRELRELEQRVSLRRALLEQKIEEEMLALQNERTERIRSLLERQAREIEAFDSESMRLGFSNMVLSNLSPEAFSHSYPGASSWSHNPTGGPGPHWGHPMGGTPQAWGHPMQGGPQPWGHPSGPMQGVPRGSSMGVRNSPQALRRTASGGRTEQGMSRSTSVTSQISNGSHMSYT
# [7] = target: UniProt Q63932; test: as above; settings: ligand concentration: 20 uM; assay format: PISA pool 52.9/55.5/58.6 C
# [8] = target: T3, UniProt Q64464; test: as above; settings: ligand concentration: 20 uM; assay format: PISA pool 52.9/55.5/58.6 C
# T3 sequence (whole entry): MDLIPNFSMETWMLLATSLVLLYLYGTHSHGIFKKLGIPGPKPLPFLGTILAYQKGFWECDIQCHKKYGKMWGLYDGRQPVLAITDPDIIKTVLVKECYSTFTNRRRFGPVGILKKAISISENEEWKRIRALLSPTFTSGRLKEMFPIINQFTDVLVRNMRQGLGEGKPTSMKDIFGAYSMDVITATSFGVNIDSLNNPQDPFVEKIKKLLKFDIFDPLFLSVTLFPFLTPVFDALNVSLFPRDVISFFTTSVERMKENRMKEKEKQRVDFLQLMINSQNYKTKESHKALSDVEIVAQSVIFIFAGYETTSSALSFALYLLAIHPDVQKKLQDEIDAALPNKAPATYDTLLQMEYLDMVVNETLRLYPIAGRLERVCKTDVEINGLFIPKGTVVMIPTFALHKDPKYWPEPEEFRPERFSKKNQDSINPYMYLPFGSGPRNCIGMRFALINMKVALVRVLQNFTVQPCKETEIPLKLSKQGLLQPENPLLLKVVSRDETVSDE
# [9] = target: T4, UniProt Q6PIU9; test: as above; settings: ligand concentration: 20 uM; assay format: PISA pool 52.9/55.5/58.6 C
# T4 sequence (whole entry): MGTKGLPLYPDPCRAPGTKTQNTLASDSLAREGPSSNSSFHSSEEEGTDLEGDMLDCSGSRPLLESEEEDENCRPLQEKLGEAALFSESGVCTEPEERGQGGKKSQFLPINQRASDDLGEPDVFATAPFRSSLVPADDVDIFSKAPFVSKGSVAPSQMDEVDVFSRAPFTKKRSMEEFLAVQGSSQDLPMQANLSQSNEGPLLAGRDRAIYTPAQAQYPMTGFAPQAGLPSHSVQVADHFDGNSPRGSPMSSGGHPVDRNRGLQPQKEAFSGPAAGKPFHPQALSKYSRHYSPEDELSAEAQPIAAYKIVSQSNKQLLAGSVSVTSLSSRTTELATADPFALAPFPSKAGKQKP
# [10] = target: UniProt Q8BRK8; test: as above; settings: ligand concentration: 20 uM; assay format: PISA pool 52.9/55.5/58.6 C
# [11] = target: UniProt Q8BTW9; test: as above; settings: ligand concentration: 20 uM; assay format: PISA pool 52.9/55.5/58.6 C
# [12] = target: T5, UniProt Q8BYY4; test: as above; settings: ligand concentration: 20 uM; assay format: PISA pool 52.9/55.5/58.6 C
# T5 sequence (whole entry): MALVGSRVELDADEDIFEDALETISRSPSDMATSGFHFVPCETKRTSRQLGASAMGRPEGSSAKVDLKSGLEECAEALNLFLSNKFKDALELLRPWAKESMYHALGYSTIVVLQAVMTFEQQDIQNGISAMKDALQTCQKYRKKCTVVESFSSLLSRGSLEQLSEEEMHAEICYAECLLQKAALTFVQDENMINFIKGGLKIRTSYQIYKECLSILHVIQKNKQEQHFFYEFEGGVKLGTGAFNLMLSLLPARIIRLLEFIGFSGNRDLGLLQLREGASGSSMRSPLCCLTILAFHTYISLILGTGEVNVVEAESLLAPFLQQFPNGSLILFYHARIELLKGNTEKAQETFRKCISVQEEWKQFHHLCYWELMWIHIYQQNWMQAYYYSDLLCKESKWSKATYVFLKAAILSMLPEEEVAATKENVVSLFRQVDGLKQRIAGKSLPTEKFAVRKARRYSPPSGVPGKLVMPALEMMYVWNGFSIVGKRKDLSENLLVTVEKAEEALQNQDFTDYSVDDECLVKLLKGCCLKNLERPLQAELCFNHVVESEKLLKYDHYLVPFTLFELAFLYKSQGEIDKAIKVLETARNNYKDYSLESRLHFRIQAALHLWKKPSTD
# [13] = target: UniProt Q9EQ20; test: as above; settings: ligand concentration: 20 uM; assay format: PISA pool 52.9/55.5/58.6 C
# [14] = target: T6, UniProt Q9JI10; test: as above; settings: ligand concentration: 20 uM; assay format: PISA pool 52.9/55.5/58.6 C
# T6 sequence (whole entry): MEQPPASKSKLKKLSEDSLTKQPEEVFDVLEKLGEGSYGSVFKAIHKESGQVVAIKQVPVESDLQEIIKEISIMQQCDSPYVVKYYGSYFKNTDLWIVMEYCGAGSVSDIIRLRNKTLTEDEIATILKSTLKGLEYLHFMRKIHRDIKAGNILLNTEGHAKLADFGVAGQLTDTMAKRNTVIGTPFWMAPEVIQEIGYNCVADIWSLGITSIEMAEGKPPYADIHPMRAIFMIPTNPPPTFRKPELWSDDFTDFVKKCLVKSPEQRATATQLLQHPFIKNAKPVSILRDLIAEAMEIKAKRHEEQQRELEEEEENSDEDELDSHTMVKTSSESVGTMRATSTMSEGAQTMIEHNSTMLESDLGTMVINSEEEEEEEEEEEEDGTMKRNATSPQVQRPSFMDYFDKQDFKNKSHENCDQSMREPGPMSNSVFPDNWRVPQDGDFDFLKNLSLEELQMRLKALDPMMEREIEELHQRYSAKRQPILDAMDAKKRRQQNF
# [15] = target: T7, UniProt Q9R092; test: as above; settings: ligand concentration: 20 uM; assay format: PISA pool 52.9/55.5/58.6 C
# T7 sequence (whole entry): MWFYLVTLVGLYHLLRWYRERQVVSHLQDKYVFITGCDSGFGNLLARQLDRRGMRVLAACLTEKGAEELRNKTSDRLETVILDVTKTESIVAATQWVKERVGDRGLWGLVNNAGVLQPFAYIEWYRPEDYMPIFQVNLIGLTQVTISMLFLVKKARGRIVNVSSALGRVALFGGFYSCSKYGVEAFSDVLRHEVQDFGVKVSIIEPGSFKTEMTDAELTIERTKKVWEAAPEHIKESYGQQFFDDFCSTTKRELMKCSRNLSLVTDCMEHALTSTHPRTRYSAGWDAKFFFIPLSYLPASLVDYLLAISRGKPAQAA
# [16] = target: T8, UniProt Q9R257; test: as above; settings: ligand concentration: 20 uM; assay format: PISA pool 52.9/55.5/58.6 C
# T8 sequence (whole entry): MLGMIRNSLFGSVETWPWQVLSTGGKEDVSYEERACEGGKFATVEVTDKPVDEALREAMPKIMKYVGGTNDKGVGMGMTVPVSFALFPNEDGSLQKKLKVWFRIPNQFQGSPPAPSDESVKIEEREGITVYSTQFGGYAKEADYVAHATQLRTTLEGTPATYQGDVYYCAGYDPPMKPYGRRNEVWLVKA
# 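Wherever log2 fold change of tryptic peptide abundance, ligand vs vehicle (limited proteolysis) is given: lysate desalted by size exclusion to strip endogenous ATP, peptide intensities built from DIA-NN precursor signals, and peptides missing any value discarded before comparison.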
# Chain of UniProt Q9EQ20 (Q9EQ20 whole entry): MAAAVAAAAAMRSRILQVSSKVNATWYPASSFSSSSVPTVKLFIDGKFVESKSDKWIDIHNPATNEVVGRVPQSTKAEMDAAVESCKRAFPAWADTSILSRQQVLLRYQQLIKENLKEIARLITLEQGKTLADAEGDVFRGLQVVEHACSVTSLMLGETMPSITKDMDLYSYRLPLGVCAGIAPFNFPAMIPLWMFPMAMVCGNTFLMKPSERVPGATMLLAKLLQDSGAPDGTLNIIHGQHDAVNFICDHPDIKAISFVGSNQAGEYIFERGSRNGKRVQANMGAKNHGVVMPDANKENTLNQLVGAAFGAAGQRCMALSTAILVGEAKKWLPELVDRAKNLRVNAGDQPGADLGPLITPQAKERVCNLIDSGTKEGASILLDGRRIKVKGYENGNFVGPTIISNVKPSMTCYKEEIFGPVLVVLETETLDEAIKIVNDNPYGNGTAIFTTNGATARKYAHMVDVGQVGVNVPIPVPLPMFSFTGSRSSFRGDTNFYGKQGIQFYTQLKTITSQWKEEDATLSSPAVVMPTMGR
# Chain of UniProt P41241 (P41241 whole entry): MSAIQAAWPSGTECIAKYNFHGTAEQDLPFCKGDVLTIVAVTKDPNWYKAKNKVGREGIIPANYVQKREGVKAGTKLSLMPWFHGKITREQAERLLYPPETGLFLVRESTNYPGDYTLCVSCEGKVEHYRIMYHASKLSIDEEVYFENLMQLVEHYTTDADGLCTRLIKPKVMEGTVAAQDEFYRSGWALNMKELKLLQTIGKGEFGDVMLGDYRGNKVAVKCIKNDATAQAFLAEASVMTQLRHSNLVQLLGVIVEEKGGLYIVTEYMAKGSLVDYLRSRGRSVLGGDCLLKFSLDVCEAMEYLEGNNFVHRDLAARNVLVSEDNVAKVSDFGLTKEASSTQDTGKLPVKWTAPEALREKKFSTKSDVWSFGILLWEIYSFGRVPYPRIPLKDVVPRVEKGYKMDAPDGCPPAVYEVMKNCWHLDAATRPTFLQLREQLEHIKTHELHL
# Chain of UniProt O54950 (O54950 whole entry): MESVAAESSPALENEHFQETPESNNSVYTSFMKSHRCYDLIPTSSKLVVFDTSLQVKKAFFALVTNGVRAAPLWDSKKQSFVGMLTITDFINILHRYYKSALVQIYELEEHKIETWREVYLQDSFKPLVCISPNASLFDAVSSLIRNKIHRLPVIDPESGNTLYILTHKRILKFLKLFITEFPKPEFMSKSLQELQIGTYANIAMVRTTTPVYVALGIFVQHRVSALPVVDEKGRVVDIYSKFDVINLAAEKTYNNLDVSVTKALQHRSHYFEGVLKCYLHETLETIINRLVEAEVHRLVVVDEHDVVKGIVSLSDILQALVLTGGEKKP
# Chain of UniProt P31938 (P31938 whole entry): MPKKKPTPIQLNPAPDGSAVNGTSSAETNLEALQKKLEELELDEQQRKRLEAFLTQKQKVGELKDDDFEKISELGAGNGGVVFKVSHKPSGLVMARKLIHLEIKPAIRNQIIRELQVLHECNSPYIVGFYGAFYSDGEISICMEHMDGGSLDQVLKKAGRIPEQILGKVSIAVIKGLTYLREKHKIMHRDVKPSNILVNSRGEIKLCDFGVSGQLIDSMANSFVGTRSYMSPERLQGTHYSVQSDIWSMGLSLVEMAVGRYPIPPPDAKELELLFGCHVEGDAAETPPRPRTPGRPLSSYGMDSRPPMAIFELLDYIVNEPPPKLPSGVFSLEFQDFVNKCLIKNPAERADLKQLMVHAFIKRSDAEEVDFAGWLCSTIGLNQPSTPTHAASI
# Chain of UniProt Q3UHJ0 (Q3UHJ0 whole entry, looked up): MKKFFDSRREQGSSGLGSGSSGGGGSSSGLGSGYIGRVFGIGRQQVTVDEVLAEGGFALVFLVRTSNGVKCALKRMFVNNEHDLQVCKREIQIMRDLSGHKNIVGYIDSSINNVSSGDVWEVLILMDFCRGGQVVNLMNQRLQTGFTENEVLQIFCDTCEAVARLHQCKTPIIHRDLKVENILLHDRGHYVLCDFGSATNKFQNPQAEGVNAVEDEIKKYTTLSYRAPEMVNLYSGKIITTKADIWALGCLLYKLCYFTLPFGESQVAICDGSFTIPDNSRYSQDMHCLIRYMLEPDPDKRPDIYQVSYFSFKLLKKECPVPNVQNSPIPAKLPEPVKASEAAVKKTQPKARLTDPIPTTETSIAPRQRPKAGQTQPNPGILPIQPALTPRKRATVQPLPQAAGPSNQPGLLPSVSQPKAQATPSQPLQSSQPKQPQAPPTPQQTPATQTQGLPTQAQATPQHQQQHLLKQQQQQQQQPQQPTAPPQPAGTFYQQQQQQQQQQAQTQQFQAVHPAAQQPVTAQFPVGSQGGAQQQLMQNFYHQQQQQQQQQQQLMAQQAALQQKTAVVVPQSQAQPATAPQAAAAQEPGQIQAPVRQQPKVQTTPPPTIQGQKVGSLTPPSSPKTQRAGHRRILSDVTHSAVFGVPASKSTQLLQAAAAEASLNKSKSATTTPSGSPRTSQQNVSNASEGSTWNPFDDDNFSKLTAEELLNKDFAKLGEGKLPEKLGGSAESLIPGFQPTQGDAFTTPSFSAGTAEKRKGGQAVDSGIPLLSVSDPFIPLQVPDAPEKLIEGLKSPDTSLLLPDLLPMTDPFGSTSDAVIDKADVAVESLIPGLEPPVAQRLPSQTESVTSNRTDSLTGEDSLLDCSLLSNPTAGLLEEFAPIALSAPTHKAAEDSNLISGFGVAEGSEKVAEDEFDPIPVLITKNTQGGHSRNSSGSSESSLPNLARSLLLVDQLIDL
# Chain of UniProt Q8BTW9 (Q8BTW9 whole entry): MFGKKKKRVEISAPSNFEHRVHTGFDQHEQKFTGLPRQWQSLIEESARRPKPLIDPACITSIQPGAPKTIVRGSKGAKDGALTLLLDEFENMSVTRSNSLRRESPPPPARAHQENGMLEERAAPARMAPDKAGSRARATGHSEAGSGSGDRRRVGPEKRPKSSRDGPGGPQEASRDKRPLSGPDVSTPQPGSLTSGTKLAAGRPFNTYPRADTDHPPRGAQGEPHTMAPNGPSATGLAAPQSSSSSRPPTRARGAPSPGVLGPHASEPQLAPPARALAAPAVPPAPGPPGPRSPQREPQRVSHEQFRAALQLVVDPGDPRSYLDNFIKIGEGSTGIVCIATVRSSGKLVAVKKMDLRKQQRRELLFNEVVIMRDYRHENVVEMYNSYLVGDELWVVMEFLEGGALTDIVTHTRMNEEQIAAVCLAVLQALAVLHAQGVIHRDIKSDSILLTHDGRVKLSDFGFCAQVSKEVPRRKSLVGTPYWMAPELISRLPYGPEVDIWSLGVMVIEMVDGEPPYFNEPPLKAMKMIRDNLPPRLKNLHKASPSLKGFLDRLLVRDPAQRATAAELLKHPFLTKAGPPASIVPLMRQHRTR
# Chain of UniProt Q8BRK8 (Q8BRK8 whole entry): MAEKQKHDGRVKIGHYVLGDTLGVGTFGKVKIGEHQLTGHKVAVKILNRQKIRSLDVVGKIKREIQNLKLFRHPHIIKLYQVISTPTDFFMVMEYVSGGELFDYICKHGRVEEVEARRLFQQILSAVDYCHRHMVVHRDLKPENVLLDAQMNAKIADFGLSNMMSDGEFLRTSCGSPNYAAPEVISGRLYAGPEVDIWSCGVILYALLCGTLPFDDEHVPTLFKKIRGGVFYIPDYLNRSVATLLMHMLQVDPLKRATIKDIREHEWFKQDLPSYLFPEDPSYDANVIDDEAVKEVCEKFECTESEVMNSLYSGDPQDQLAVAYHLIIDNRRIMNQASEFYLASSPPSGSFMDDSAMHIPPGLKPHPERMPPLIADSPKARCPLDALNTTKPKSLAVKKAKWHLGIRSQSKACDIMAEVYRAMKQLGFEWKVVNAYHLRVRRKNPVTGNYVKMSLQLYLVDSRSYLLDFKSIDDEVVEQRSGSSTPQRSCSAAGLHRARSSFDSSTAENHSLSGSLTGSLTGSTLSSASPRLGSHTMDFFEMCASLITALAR
# Chain of UniProt Q63932 (Q63932 whole entry): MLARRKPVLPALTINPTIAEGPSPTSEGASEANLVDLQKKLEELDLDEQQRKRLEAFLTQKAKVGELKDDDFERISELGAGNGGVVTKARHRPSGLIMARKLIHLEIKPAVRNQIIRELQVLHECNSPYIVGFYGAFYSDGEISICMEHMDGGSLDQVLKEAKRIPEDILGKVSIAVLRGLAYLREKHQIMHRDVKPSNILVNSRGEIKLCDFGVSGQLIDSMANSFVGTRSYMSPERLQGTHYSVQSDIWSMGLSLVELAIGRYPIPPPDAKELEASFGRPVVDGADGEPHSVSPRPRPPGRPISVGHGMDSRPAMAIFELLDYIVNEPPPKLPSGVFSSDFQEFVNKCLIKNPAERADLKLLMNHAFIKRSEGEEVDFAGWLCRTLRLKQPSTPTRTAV
Compound,log2 fold change [1],log2 fold change of pooled soluble protein [2],log2 fold change of pooled soluble protein [3],log2 fold change of pooled soluble protein [4],log2 fold change of pooled soluble protein [5],log2 fold change of pooled soluble protein [6],log2 fold change of pooled soluble protein [7],log2 fold change of pooled soluble protein [8],log2 fold change of pooled soluble protein [9],log2 fold change of pooled soluble protein [10],log2 fold change of pooled soluble protein [11],log2 fold change of pooled soluble protein [12],log2 fold change of pooled soluble protein [13],log2 fold change of pooled soluble protein [14],log2 fold change of pooled soluble protein [15],log2 fold change of pooled soluble protein [16]
Nc1ncnc2c1ncn2[C@@H]1O[C@H](COP(=O)(O)OP(=O)(O)OP(=O)(O)O)[C@@H](O)[C@H]1O [adenosine 5'-triphosphate],0.659,–,–,–,–,–,–,–,–,–,–,–,–,–,–,–
CN[C@@H]1C[C@H]2O[C@@](C)([C@@H]1OC)n1c3ccccc3c3c4c(c5c6ccccc6n2c5c31)C(=O)NC4 [staurosporine],–,0.645,2.14,1.02,1.91,1.2,2.18,0.447,0.619,0.661,1.36,0.552,0.615,1.77,0.855,0.471
